FLuc inh-1 – blocks purified firefly luciferase enzyme activity; purified P. pyralis luciferase, luminescence, biochemical; Potency, µM (series often up to 115 µM), most hits filed as inhibitors; hit rate 2.5% among 76,000; AID 1347043; further: on the % scale 0 is the no-effect control and ±100 the full control effect; nearly all actives have a fitted effect of over 65% in size
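Luminescence read by CCD imager after adding enzyme (10nM final) to wells holding compound, titrated in qHTS. Substrates 10uM each D-luciferin and ATP; buffer 50mM Tris acetate pH 7.5, 10mM Mg acetate, Tween-20, BSA.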
NPR1 antag – blocks ANP-stimulated signaling of human Npr1 receptor; P16066; HEK293 hNpr1 GloSensor cGMP, ANP-stimulated luminescence; Potency, µM (titrated, usually from 46.3 µM), for the others: at the highest dose activity change, negative = inhibition, actives largely listed as inhibitors; hit rate 1.6% among 76,000; AID 1347048; calls by dose curve; further: on the % scale 0 is the no-effect control and ±100 the full control effect; nearly all actives have a fitted effect of over 60% in size
Target sequence (P16066 whole entry, looked up): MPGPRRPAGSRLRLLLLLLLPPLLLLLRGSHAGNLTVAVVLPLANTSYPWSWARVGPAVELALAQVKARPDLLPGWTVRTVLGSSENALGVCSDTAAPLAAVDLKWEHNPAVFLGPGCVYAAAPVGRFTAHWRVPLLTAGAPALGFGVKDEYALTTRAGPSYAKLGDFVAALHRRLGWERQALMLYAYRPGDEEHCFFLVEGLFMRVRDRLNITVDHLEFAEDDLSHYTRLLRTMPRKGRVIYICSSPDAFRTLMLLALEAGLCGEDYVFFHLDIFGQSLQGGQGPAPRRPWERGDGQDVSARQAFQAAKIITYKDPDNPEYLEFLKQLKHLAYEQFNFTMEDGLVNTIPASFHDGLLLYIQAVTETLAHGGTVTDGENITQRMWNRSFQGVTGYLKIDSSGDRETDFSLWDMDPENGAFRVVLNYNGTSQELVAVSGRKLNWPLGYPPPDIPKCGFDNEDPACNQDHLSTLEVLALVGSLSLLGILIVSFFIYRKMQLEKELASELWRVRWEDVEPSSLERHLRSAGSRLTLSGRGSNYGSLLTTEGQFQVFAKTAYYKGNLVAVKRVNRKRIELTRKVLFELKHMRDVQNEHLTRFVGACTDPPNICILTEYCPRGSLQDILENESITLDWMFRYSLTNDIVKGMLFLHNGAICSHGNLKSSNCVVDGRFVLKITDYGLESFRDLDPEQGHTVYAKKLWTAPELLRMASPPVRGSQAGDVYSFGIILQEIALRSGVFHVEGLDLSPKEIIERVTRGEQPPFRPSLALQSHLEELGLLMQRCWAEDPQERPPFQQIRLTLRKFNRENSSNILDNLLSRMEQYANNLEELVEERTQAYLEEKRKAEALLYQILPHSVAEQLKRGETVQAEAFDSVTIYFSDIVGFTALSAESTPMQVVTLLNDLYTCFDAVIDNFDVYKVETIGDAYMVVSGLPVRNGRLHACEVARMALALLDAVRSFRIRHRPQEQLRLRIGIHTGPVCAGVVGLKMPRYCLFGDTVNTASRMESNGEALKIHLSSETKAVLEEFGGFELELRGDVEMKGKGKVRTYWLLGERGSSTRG
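Compound pre-incubated 30 min at room temperature on GloSensor-loaded HEK293 cells stably carrying hNpr1 and the pGS-40F cGMP biosensor. Stimulation uses hNppA at 0.1 nM final; luminescence is taken at baseline and 20 min post-agonist.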
NIH3T3 tox – kills NIH 3T3 cells | hit rate 4.3% among 94,000 | Potency, µM (top dose mostly 96.7 µM), inactives show top-dose activity change, negative = cytotoxicity, most hits filed as inhibitors | AID 1345082 | NIH 3T3 viability, CellTiter-Glo ATP luminescence, 48-72 h; further: on the % scale 0 is the no-effect control and ±100 the full control effect; nearly all actives have a fitted effect of over 55% in size
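ATP-dependent luminescence (CellTiter-Glo) served as the viability signal for NIH 3T3 cells treated with compound for 48 or 72 hr at 37 °C.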
HEK293 tox – cytotoxic compounds in HEK 293 cells | Potency, µM (titrated, usually from 115 µM), for inactives: top-dose activity change, negative = cytotoxicity, actives largely listed as inhibitors | HEK 293 viability, ATP luminescence (CellTiter-Glo), 48-72 h | hit rate 6.6% among 94,000; further: on the % scale 0 is the no-effect control and ±100 the full control effect; nearly all actives have a fitted effect of over 60% in size
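CellTiter-Glo luminescence (cellular ATP) was read after 48 or 72 hr of compound exposure at 37 degree Celsius. Cells were HEK 293 plated at 250 cells/well.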
FLuc SDR no ATP – stabilizes firefly luciferase without ATP. shares compounds with FLuc inh-1. Purified FLuc-C-HiBiT, Nano-Glo HiBiT luminescence, no ATP. Potency, µM (titrated, usually from 32.7 µM), for the others: at the top dose activation (signal gain), most hits filed as activators. hit rate 7.8% among 1,300. AID 1963318; further: nearly all actives have a fitted effect of over 55% in size
FLuc SDR ATP – firefly luciferase binding stabilization, ATP added. shares compounds with FLuc inh-1. purified FLuc-C-HiBiT + ATP, HiBiT complementation luminescence. Potency, µM (doses to about 32.7 µM), inactives show at the top dose activation (gain of signal), actives largely listed as activators. hit rate 8.7% among 1,300. AID 1963319;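 further: signal reports ligand binding via conformational change of the enzyme rather than luciferase catalysis; % of control where 0% means no effect; nearly all actives have a fitted effect of over 55% in size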
FLuc inh-2 – inhibitors of firefly luciferase enzymatic activity; hit rate 42% among 1,300; AID 1963320; Potency, µM (doses to about 32.7 µM), for inactives: at the top dose activity change, negative = inhibition, most hits filed as inhibitors; purified FLuc-C-HiBiT enzyme, luciferin luminescence; shares compounds with FLuc inh-1; further: on the % scale 0 is the no-effect control and ±100 the full control effect; nearly all actives have a fitted effect of over 70% in size
* hit, by the source's call; i = inactive; ? = inconclusive; · = no result given; [ ] = dose if it differs, or a comment. Hits are enriched below; roughly 11% of the tested compounds scored in any of these assays. Unless noted, the call rests on the fitted dose curve; in most records, active means well fitted curve in the direction sought with a large enough effect; inconclusive means small, poorly fitted or top-dose-only effect, or another doubt; inactive means no such curve, though single readings can be large; an effect the other way counts as inactive or inconclusive. Potency means the concentration at half of the fitted maximal effect.

SMILES	FLuc inh-1	NPR1 antag	NIH3T3 tox	HEK293 tox	FLuc SDR no ATP	FLuc SDR ATP	FLuc inh-2
CN1c2cc(C(=O)Nc3ccc4c(c3)OCCO4)ccc2C(=O)N2CCCCC21 (centres undefined)	7.9µM*	-22%	?	?	?	?	9.9µM*
Nc1nc(C(=O)N[C@H]2CCOC[C@H]2C2CCOCC2)cs1	i	6%	-6%	-6%	·	·	·
CC1(c2ccccc2)N(Cc2cccnc2)C(=O)OC12CCN(C(=O)c1ccccc1)CC2 (centres undefined)	i	-6%[70.6 µM]	?	1%[172 µM]	·	·	·
CCC(=O)N1CCN(c2nc3c(s2)CC(C(=O)O)CC3)CC1 (centres undefined)	13µM*	1%	?	-4%	11%	?	?
COc1ccc2cc(-c3nc4ccc(C(=O)O)cc4[nH]3)c(=O)oc2c1	·	·	·	·	0.79µM*	0.02µM*	0.016µM*
Cc1cn2nc(C(=O)NCc3ccccn3)cc2c(=O)[nH]1	i	18%	-16%	-6%	·	·	·
Cc1ncc(CC(=O)NCC2CCN(c3cnn(C)c(=O)c3)C2)c(=O)[nH]1 (centres undefined)	i	10%	-1%	-5%	·	·	·
CN1CC(=O)N(C2CCCNCC2)Cc2c1ncnc2N1CCN(c2ncccn2)CC1 (centres undefined)	·	·	i	i	·	·	·
COCCCNc1ncnc2c1CN(C1CCCCC1)C(=O)CN2C	·	·	-7%	i	·	·	·
CSCCNC(=O)c1nc2sccn2c1Br	?	-8%[70.6 µM]	?	-8%[172 µM]	·	·	·
CNc1ccc2cc(-c3nc4ccc(C(=O)O)cc4s3)ccc2c1	·	·	·	·	1.1µM*	0.014µM*	0.007µM*
CCn1nccc1C(=O)Nc1ccc(-c2nnc3n2CCCC3)cc1	i	3%	-4%	5%	·	·	·
CCOc1ccccc1NC(=O)N1CC(n2cc(C(=O)N(C)C)nn2)C1	·	·	-15%	-4%	·	·	·
COc1ncccc1-c1cc(-c2c(C)noc2C)c2cncn2c1	i	2%[70.6 µM]	?	?	·	·	·
Cc1ccc(NC(=O)N2CCc3c(C(=O)NCCc4ccccn4)cccc32)cc1	5.6µM*	-20%	?	?	?	11µM*	4.4µM*
CC(=O)Nc1ccc(CN2CCC3(COc4ccccc4C(=O)N3)C2)cc1 (centres undefined)	i	-17%	?	?	·	·	·
O=C(c1ccccc1)N1CCCC2(CN[S+](=O)([O-])c3cnccc3N2)C1 (centres undefined)	·	·	-11%	-5%	·	·	·
CCC(=O)Nc1cc2nn(-c3ccc(C)cc3)nc2cc1C	·	·	·	·	?	?	0.39µM*
COc1ccc(-n2nc(C)c([C@@H]3C=C[C@@H](NC(=O)NCc4ccccc4)C3)c2C)cc1	1.1µM*	8.9µM*	?	?	?	19%[49.3 µM]	6.4µM*
O=C(NCc1ccccc1)c1cn2cc(-c3ccccc3)sc2n1	·	·	-32%[138 µM]	-18%[172 µM]	·	·	·
CC(=O)NC1(C)CN(Cc2ccc(-c3cccc(F)c3)nc2)C1	?	4%[70.6 µM]	-19%[138 µM]	?	·	·	·
COc1ccc2[nH]c3c(c2c1)CCN(C)C31CCN(C(=O)c2ccccc2)CC1	i	9%	?	?	·	·	·
COc1ccc(/C=C/c2ccc3c(c2)C(=O)N2CC[C@H](NC(=O)COCC(=O)O)[C@H]2C(=O)N3)cc1	7.9µM*	-2%	?	?	?	?	9.9µM*
Fc1ccc(Cc2cn3cc(-c4ccccc4)nc3s2)cc1	·	·	·	·	?	?	0.44µM*
Oc1c(Br)cc(Br)cc1-c1nc2ccccc2s1	·	·	·	·	10%	8%	?
SMILES	FLuc inh-1	NPR1 antag	NIH3T3 tox	HEK293 tox	FLuc SDR no ATP	FLuc SDR ATP	FLuc inh-2
Cc1cc(C)c(CNC(=O)c2nc(-c3cncnc3)cc3c2ccn3C(C)C)c(=O)[nH]1	i	5%[70.6 µM]	?	?	·	·	·
COCC(C)Nc1ncnc2c1cnn2-c1cccc(Cl)c1 (centres undefined)	·	·	·	·	23%	16%	?
COc1ccc2[nH]c(C[C@@H]3C[C@@H](C(C)C)[C@H](CNC(=O)Cn4cnnn4)C=C3C)nc2n1	i	1%	?	?	·	·	·
CC1=C[C@@H](CNC(=O)c2cccc(F)c2)[C@H](C(C)C)C[C@H]1CC(=O)NCc1cccnc1	i	-13%	?	?	·	·	·
CCSc1ccccc1C(=O)Nc1ccc(-c2nc3ccccc3s2)c(O)c1	·	·	·	·	14%	10%	-3%
Cc1ccc(CC(=O)N2[C@@H]3CC[C@H]2CC(NC(=O)c2ccncc2)C3)cc1 (some centres undefined)	i	-1%	0%	-8%	·	·	·
Nc1ccc2nc(-c3ccc(O)cc3)sc2c1	·	·	·	·	3.9µM*	?	0.62µM*
O=C1NCCCc2[nH]c(-c3cc(-c4cccc(F)c4)no3)nc21	2.8µM*	-29%	-29%	-34%	?	?	7µM*
COc1ccc(CNC(=O)Nc2cccc(-c3ccc(N4CCOCC4)nn3)c2)cc1	0.89µM*	-29%	-29%	?	?	?	2µM*
COc1ccc(-c2nc3ccccc3s2)cc1NC(=O)c1ccccc1OC	·	·	·	·	18%	10%	?
COC(=O)C(=O)N1CC[C@H]2NC(=O)N(c3ccccc3)C(=O)[C@H]21	i	4%[70.6 µM]	-1%[174 µM]	0%[172 µM]	·	·	·
CC(=O)Nc1cccc(-c2cccc(CCOc3cnc4c(ccn4CC(=O)O)c3)c2)c1	·	·	·	·	?	?	16µM*
Cc1ccc2nc(-c3ccc(N=Nc4cc(S(=O)(=O)O)c5ccccc5c4O)cc3)sc2c1S(=O)(=O)O	·	·	·	·	2%	2%	12µM*
Cn1cc(CN2CC3(COCC(=O)N(Cc4cccc(OC(F)(F)F)c4)C3)C2)cn1	i	-16%[70.6 µM]	-19%[138 µM]	?	·	·	·
COc1ccc2cc(C3CN(C(=O)Cc4ccc(O)cc4)CCO3)ccc2c1 (centres undefined)	8.9µM*	?	?	?	21%	17%	?
Cc1ccc(NC(=O)C2CCN(C(=O)c3ncn4c3COC(c3ccccc3)C4)CC2)cc1 (centres undefined)	2µM*	-23%	-9%	9%	12%	1.6µM*	1.8µM*
